The record followed here is PubChem BioAssay (Tox21).

Values without a mark were called inactive. Inconclusive results are not listed. Calls of active or inactive are those of the source. Unless noted, the call rests on the fitted dose curve; in most records, active means well fitted curve in the direction sought with a large enough effect in the repeat runs; inconclusive means weak or mixed curves; inactive means no such curve, though single readings can be large; an effect the other way counts as inactive or inconclusive.

Experiment [1] in a line: qHTS assay for small molecules that induce genotoxicity in human embryonic kidney cells expressing luciferase-tagged ATAD5 (AID 651632). Further: nearly all actives have a fitted effect of over 15% in size. A digest of the protocol: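 Concentration-response screen for ATAD5 upregulation in HEK293T luciferase reporter cells; 16 hr treatment at 37C, then luminescence after 30 min with Amplite at room temperature.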
For orientation: In qHTS, concentration-response curves come from the screen itself.

Experiment [2] can be described thus: qHTS assay for small molecule agonists of the p53 signaling pathway - cell viability (AID 651633; calls by dose curve;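 further: p53RE-bla HCT reporter cells with a stable beta-lactamase p53 reporter; series mostly up to about 83 µM; nearly all actives have a fitted effect of over 30% in size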). In a few lines: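 p53RE-bla cells, seeded at 4,000 per well and rested 5 h at 37 C/5% CO2, received compounds in DMSO for 16 h at 37 C. CellTiter-Glo was then added, and luminescence was read after 30 min at room temperature to gauge cytotoxicity.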
Experiment [3] in a line: qHTS assay for small molecules that induce genotoxicity in human embryonic kidney cells expressing luciferase-tagged ATAD5 - cell viability (AID 651634; calls by dose curve; further: nearly all actives have a fitted effect of over 25% in size; further: potency means the concentration at half of the fitted maximal effect). In a few lines: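 15.5 hr compound or vehicle exposure of HEK293T cells expressing luciferase-tagged ATAD5 at 37C; live-cell protease activity is read by fluorescence after 30 min of CellTiter-Fluor.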
The nature of experiment [4]: qHTS assay for small molecule disruptors of the mitochondrial membrane potential - cell viability (AID 720634; calls by dose curve;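 further: human HepG2 liver cancer cells; series mostly up to about 83 µM; nearly all actives have a fitted effect of over 20% in size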). A digest of the protocol:
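In this qHTS format, HepG2 cells plated overnight were pinned with compound, incubated 1 hr, and assayed for ATP luminescence with CellTiter-Glo after m-MPI dye addition.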

Experiment [5] is described as follows: qHTS assay to test for compound auto fluorescence at 590 nm (red) in HepG2 cells (AID 720674). In a few lines: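 Compound auto-fluorescence is scored relative to Rose Bengal sodium, measured at 540/590 nm in live HepG2 cultures after 1 hr compound contact (37 C, 5% CO2).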
Experiment [6] is described as follows: qHTS assay to test for compound auto fluorescence at 535 nm (green) in HepG2 cells (AID 720675).
A short description of experiment [7]: qHTS assay to test for compound auto fluorescence at 460 nm (blue) in HEK293 cells (AID 720678). In a few lines:
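Cells were seeded and left to adhere for 4-5 hr at 37C. Compounds were then pin-transferred. After an overnight incubation at 37C under 5% CO2, intrinsic fluorescence at 405/460 nm was measured and referenced to triamterene.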

Experiment [8] in a line: qHTS assay to test for compound auto fluorescence at 590 nm (red) in HEK293 cells (AID 720679). In a few lines: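 Each well held 2,000 HEK293 cells in medium containing 10% dialyzed FBS. Following 4-5 hr attachment at 37C, 23 nL test compound or DMSO was added; plates sat overnight, and red fluorescence (540/590nm) was recorded.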
Experiment [9] can be described thus: qHTS assay to test for compound auto fluorescence at 535 nm (green) in HEK293 cells (AID 720680).
The nature of experiment [10]: qHTS assay to test for compound auto fluorescence at 460 nm (blue) in HEK293 cell free culture (AID 720681). In a few lines: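 Test compounds were pinned into cell-free culture medium (DMEM with 10% FBS) and fluorescence was read directly at Ex/Em 405/460 nm. Signals were expressed as fluorescence equivalents of triamterene, with DMSO vehicle as control.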
A short description of experiment [11]: qHTS assay to test for compound auto fluorescence at 535 nm (green) in HEK293 cell free culture (AID 720682). In a few lines: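 Compounds were pin-transferred into cell-free DMEM with 10% FBS, and green fluorescence was read at excitation 485 nm and emission 535 nm. Intensities were expressed as fluorescein-equivalent values.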
Experiment [12] can be described thus: qHTS assay to test for compound auto fluorescence at 590 nm (red) in HEK293 cell free culture (AID 720683). A digest of the protocol: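 Tox21 10K library compounds were pinned into cell-free DMEM with 10% FBS and fluorescence was read at excitation 540 nm. Activity is expressed as Rose Bengal sodium equivalency.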
The nature of experiment [13]: qHTS assay to test for compound auto fluorescence at 590 nm (red) in HepG2 cell free culture (AID 720684). In a few lines: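 Ex 540 / Em 590 nm read of compound in cell-free MEM (10% FBS). Rose Bengal sodium reference.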
Experiment [14] is described as follows: qHTS assay to test for compound auto fluorescence at 460 nm (blue) in HepG2 cell free culture (AID 720685). A digest of the protocol:
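Cell-free plates of MEM plus 10% FBS received 23 nL compound or DMSO vehicle; blue-channel (405/460 nm) intensity scored against triamterene as reference fluorophore.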

Experiment [15] can be described thus: qHTS assay to test for compound auto fluorescence at 535 nm (green) in HepG2 cell free culture (AID 720686).
Experiment [16] in a line: qHTS assay to test for compound auto fluorescence at 460 nm (blue) in HepG2 cells (AID 720687). In a few lines: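 Cells (2,000/well in MEM with 10% FBS) attached overnight at 37 C, then were exposed to compound or DMSO for 1 hr at 37 C, 5% CO2. Fluorescence read at Ex/Em 405/460 nm, expressed as triamterene-equivalent signal.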
The target in experiment [17] is Glucocorticoid receptor (Homo sapiens) (UniProt P04150). The experiment is described as follows: qHTS assay to identify small molecule agonists of the glucocorticoid receptor (GR) signaling pathway (AID 720691; active means well fitted activation curve with a large enough effect in the signal ratio in the repeat runs, not every such curve was filed as active; the % refers to the signal ratio). In a few lines: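 Measures GR pathway activation through a GRE-beta-lactamase reporter stably integrated in HeLa cells, with 18 h compound treatment at 37 C and fluorescence detection using a FRET substrate.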
Chain of Glucocorticoid receptor (Homo sapiens) (P04150 whole entry, looked up): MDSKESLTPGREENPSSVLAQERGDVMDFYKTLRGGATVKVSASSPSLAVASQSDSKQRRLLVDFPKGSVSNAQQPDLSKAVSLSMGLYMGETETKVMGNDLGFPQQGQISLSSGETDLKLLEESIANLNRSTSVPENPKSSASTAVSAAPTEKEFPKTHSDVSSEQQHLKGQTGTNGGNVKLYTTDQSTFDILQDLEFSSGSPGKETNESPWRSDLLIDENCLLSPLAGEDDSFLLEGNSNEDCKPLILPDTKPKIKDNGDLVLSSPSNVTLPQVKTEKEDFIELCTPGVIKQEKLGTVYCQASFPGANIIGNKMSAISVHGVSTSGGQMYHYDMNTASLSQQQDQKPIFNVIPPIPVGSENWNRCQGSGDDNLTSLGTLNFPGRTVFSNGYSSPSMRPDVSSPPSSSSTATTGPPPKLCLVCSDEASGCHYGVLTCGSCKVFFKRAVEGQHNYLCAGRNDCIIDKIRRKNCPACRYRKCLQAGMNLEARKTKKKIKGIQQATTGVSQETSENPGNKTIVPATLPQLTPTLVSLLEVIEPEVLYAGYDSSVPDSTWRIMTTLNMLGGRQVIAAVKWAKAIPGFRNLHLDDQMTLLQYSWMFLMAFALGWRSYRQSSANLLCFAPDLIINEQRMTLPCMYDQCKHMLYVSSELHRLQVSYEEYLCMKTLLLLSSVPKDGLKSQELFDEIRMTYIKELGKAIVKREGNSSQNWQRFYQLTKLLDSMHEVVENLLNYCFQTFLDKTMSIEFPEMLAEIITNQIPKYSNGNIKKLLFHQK

The target is the same in experiment [18]. The experiment is described as follows: qHTS assay to identify small molecule antagonists of the glucocorticoid receptor (GR) signaling pathway (AID 720692; active means well fitted inhibition curve with a large enough effect in the signal ratio in the repeat runs, not every such curve was filed as active; the % refers to the signal ratio; further: potency means the concentration at half of the fitted maximal effect). In a few lines: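 Tox21 10K library screened in concentration-response for blockade of dexamethasone (5 nM final)-induced GRE-bla reporter activity in HeLa cells; 18 h treatment, fluorescence read.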

As for `COc1nn(CSP(=S)(OC)OC)c(=O)s1`, the Potency result in experiment [1], in [2], in experiment [3] and in [4] was “inactive” in each case. Further, the compound was classed as inactive in experiment [5], in experiment [6], in experiment [7], in [8], in [9] and in experiment [10]. Moreover, the compound was classed as inactive in [11], in experiment [12], in [13], in experiment [14], in experiment [15] and in experiment [16]. The outcome in experiment [17] was inactive.
In the case of `Cc1ccccc1CCl`, the Potency result in experiment [1], in experiment [2], in experiment [3] and in [4] was “inactive” each time. Further, the call in experiment [5], in experiment [6], in experiment [8], in [9], in experiment [10] and in [11] was inactive. For the same compound, the compound was called inactive in [12], in experiment [13], in experiment [14], in experiment [15] and in experiment [16].
With `ClP(Cl)(Cl)(Cl)Cl`, the Potency entry in [1], in [2], in [3], in [4] and in experiment [18] was “inactive” in each case. The compound was called inactive in [5], in [6], in experiment [7], in experiment [8], in experiment [9] and in [10]. Besides, the outcome in experiment [11], in experiment [12], in experiment [13], in [14], in experiment [15] and in [16] was inactive. Besides, the compound was classed as inactive in [17].
Regarding `C[C@H]1CNCCc2ccc(Cl)cc21`, the Potency entry in experiment [1], in experiment [2], in experiment [3], in experiment [4] and in experiment [18] was “inactive” each time. For the same compound, the outcome in experiment [5], in [6], in experiment [8], in experiment [9], in [10] and in [11] was inactive. Besides, the outcome in experiment [12], in [13], in experiment [14], in experiment [15], in experiment [16] and in [17] was inactive.
Consider `C[C@@H]1CC[C@H]2[C@@H](C)C(=O)O[C@@H]3O[C@@]4(C)CC[C@@H]1[C@]32OO4`, for which the Potency entry in experiment [1], in experiment [2], in experiment [4] and in [18] was “inactive” each time. Moreover, in [3], the Potency is 1.06 µM (active). Also, the outcome in experiment [5], in experiment [6], in experiment [7], in experiment [8], in experiment [9] and in [10] was inactive. In addition, the call in experiment [11], in experiment [12], in experiment [13], in experiment [14], in experiment [15] and in experiment [16] was inactive. The result in [17] was inactive.
As for `NC(=O)C(Cl)(Cl)Cl`, the Potency result in experiment [1], in experiment [2], in [3] and in [4] was “inactive” throughout. Further, the compound was classed as inactive in [5], in [6], in experiment [8], in experiment [9], in [10] and in experiment [11]. The compound was classed as inactive in experiment [12], in experiment [13], in experiment [14], in [15] and in [16].
`COc1nn(C(=O)NS(=O)(=O)c2ccccc2OC(F)(F)F)c(=O)n1C`: the Potency result in experiment [1], in experiment [2], in experiment [3], in experiment [4] and in experiment [18] was “inactive” throughout. Moreover, the result in [5], in experiment [6], in experiment [7], in experiment [8], in [9] and in [10] was inactive. The result in [11], in [12], in experiment [13], in experiment [14], in [15] and in [16] was inactive. Also, the compound was classed as inactive in [17].
Consider `COP(=S)(OC)Oc1cc(Cl)c(I)cc1Cl`, for which the Potency entry in experiment [1], in [2] and in experiment [3] was “inactive” throughout. The result in experiment [5], in experiment [6], in experiment [7], in [8], in experiment [9] and in experiment [10] was inactive. Besides, the call in [11], in experiment [12], in experiment [13], in experiment [14], in experiment [15] and in [16] was inactive. Moreover, in [17], the outcome was inactive. For the same compound, in experiment [18], the Potency was 24.5 µM (active).
